Sampled rows, rich in hits. Any-hit rate of the full collection: about 19%.
IL-1B inflam inh: inflammasome signaling inhibition, IL-1 beta readout; 4.7% of 360,000 active; THP-1 LPS/ATP IL-1B secretion, AlphaLISA, 16 h; active compounds read low; activity change, % at 57.5 µM; in the data active = activity change below about -50%; inconclusive = mostly about -30% to -49%
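Secreted IL-1B measured by AlphaLISA bead assay after 16 h compound exposure of THP-1 cells; compounds (final up to 57.5 uM) added 1 h before LPS (250 ng/mL) and ATP (1.25 mM) stimulation; lower signal means less secretion.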
HT1080NT lethal: kills 2HG-producing HT-1080-NT fibrosarcoma cells. Potency, µM (top dose mostly 46.1 µM), for the others: at the top dose activity, negative = less viability, usual class: cytotoxic. 1.6% of 360,000 active. HT-1080-NT fibrosarcoma viability, CellTiter-Glo ATP luminescence, 48 h. AID 686970;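 note: NT is the 2HG producing partner of a matched IDH1 knockdown line; potency is the fitted concentration of half-maximal effect; 0% = DMSO-treated cells and -100% = media-only wells without cells; nearly all actives have a fitted effect of over 55% in size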
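Viability of the 2HG-overproducing fibrosarcoma line after 48 hours of compound exposure at 37 degrees C was determined by luminescence with CellTiter-Glo, and concentration-effect curves were then fitted and categorized.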
DT40 TDP1 CPT: growth inhibition of DT40 Tdp1-/-;hTDP1 cells with camptothecin (screen for TDP1 inhibitors) | chicken DT40 Tdp1-/-;hTDP1 cells + 20 nM CPT, ATP luminescence, 48 h | 12% of 420,000 active | Potency, µM (titrated, usually from 46.2 µM), for inactives: top-dose activity change, negative = growth inhibition, actives largely listed as inhibitors; note: potency is the fitted concentration of half-maximal effect; nearly all actives have a fitted effect of over 55% in size
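Cell growth measured by CellTiter-Glo luminescence after a minimum 48 h, 37 C compound exposure with 20 nM CPT in Tdp1-knockout DT40 cells stably expressing hTDP1, seeded 400/well; qHTS titration format.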
HT1080 IDH1KD tx: toxicity to HT-1080 IDH1 knockdown cells (counter line). AID 686971. Potency, µM (doses to about 46.1 µM), for the others: at the top dose activity, negative = toxicity, hits mostly cytotoxic. 2% of 360,000 active. HT-1080 IDH1 knockdown viability, ATP luminescence, 48 h;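 note: potency is the fitted concentration of half-maximal effect; 0% = DMSO wells and -100% = cell-free medium wells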
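Using the IDH1-knockdown HT-1080 line run in the same batch and compound series as the NT line, viability after 48 h at 37 °C was determined by CellTiter-Glo luminescence and expressed as % activity.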
DT40 TDP1 no CPT: qHTS for Inhibitors of human tyrosyl-DNA phosphodiesterase 1 (TDP1): qHTS in cells in absence of CPT; Potency, µM (top dose mostly 46.2 µM), for inactives: at the highest dose activity change, negative = growth inhibition, most hits filed as inhibitors; AID 686978, 2013; 15% of 420,000 active; DT40 Tdp1-/- hTDP1 cells, no CPT, ATP luminescence, 48 h; note: potency is the fitted concentration of half-maximal effect; nearly all actives have a fitted effect of over 55% in size
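Luminescent ATP content (CellTiter-Glo) served as the growth readout. Knockout chicken DT40 cells expressing human TDP1 were exposed to compounds without camptothecin for a minimum 48 hr at 37 °C.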
* = called active by the depositor. Unless noted, calls come from the whole dose curve; as a rule, active = well fitted curve in the direction sought with a large enough effect; inconclusive = small, poorly fitted or top-dose-only effect, or another doubt; inactive = no such curve, though single readings can be large; an effect the other way counts as inactive or inconclusive. Unless noted, % is set by controls: 0 for no effect and ±100 for the full control effect.

For Cc1c(C(=O)O/N=C(\N)c2ccccn2)cccc1[N+](=O)[O-] the results were IL-1B inflam inh -11.6, HT1080NT lethal -27.3%, DT40 TDP1 CPT inconclusive, HT1080 IDH1KD tx inconclusive and DT40 TDP1 no CPT inconclusive.
CCC(C)NC(=O)/C=C1\Sc2ccccc2NC1=O (configuration not stated) was read as IL-1B inflam inh -61.0*, HT1080NT lethal 27.6%, DT40 TDP1 CPT -12.3%, HT1080 IDH1KD tx 7.0% and DT40 TDP1 no CPT inconclusive.
`CC1=C(c2ccc(C)c(C)c2)S(=O)(=O)N=C1N1CCC(C(=O)NCc2ccccc2C)CC1` gave DT40 TDP1 CPT -6.1% and DT40 TDP1 no CPT -20.9%.
Screening CN(Cc1ccccc1)C(=O)CSc1nc2ccsc2c(=O)n1-c1ccc(F)cc1 returned DT40 TDP1 CPT inconclusive and DT40 TDP1 no CPT 20.6µM*.
`COc1ccc(-n2nc([N+](=O)[O-])c(=NC3CCN(Cc4ccccc4)CC3)n2O)cc1` gave IL-1B inflam inh -4.9, HT1080NT lethal -10.4%, DT40 TDP1 CPT 16.4µM*, HT1080 IDH1KD tx -8.3% and DT40 TDP1 no CPT 14.6µM*.
For CCc1ccc(N2C(=O)CC(Cn3nc(C)cc3C)C2=O)cc1 (configuration not stated) the results were IL-1B inflam inh 0.3, HT1080NT lethal 3.4%, DT40 TDP1 CPT 2.3%, HT1080 IDH1KD tx 6.5% and DT40 TDP1 no CPT 0.4%.
For O=C1CC(SCc2nc3ccccc3[nH]2)C(=O)N1c1ccc(F)cc1 (configuration not stated) the results were IL-1B inflam inh 16.8, HT1080NT lethal 4.1%, DT40 TDP1 CPT inconclusive, HT1080 IDH1KD tx -0.7% and DT40 TDP1 no CPT 18.4µM*.
CCOC(=O)N1CCN(C(=S)Nc2cc(S(=O)(=O)N3CCOCC3)ccc2Cl)CC1 was read as IL-1B inflam inh -11.0, HT1080NT lethal 2.6%, DT40 TDP1 CPT inconclusive, HT1080 IDH1KD tx -12.6% and DT40 TDP1 no CPT 18.4µM*.
`O=C(CSc1nnc(-c2ccccc2Cl)o1)N1CCCc2ccccc21` gave DT40 TDP1 CPT inconclusive and DT40 TDP1 no CPT 16.4µM*.
CC(C)c1ccc(S(=O)(=O)N2CCN(C(=O)C3CCCC3)CC2)cc1 was read as IL-1B inflam inh -14.8, HT1080NT lethal -0.6%, DT40 TDP1 CPT -5.7%, HT1080 IDH1KD tx 2.0% and DT40 TDP1 no CPT -29.4%.
COc1cc(C(=O)NC(C)c2cccc3ccccc23)cc(OC)c1OC (configuration not stated) was read as IL-1B inflam inh -56.7*, HT1080NT lethal -2.8%, DT40 TDP1 CPT inconclusive, HT1080 IDH1KD tx 0.2% and DT40 TDP1 no CPT 20.6µM*.
For CCc1cccc(NC(=O)C2CCCN2S(=O)(=O)c2ccc3nc(-c4ccccc4)[nH]c3c2)c1 (configuration not stated) the results were DT40 TDP1 CPT 7.31µM* and DT40 TDP1 no CPT 8.2µM*.
Cc1ccc(S(=O)(=O)N(CC(=O)NCCSc2ccc(Cl)cc2)c2cccc(Cl)c2)cc1 was read as DT40 TDP1 CPT inconclusive and DT40 TDP1 no CPT 20.6µM*.
`O=C(Nc1ccc(Br)cc1Br)C1CC(=O)N(Cc2ccccc2)C1` (configuration not stated) gave IL-1B inflam inh -56.1*, HT1080NT lethal 1.2%, DT40 TDP1 CPT -18.7%, HT1080 IDH1KD tx -3.0% and DT40 TDP1 no CPT -25.6%.
O=C(NCc1ccccc1)C1CCCN(C(=O)NCc2ccccc2)C1 (configuration not stated) was read as IL-1B inflam inh 2.4, HT1080NT lethal 1.6%, DT40 TDP1 CPT 1.46µM*, HT1080 IDH1KD tx 7.5% and DT40 TDP1 no CPT 4.4%.
Screening COC(=O)/C=C1/SC(=NC(=O)c2cccc([N+](=O)[O-])c2)NC1=O returned IL-1B inflam inh inconclusive, HT1080NT lethal 8.3%, DT40 TDP1 CPT inconclusive, HT1080 IDH1KD tx 11.3% and DT40 TDP1 no CPT inconclusive.
For CC(CCc1ccccn1)(CCc1ccccn1)C(=O)c1ccccc1 the results were IL-1B inflam inh inconclusive, HT1080NT lethal 4.3%, DT40 TDP1 CPT inconclusive, HT1080 IDH1KD tx 3.4% and DT40 TDP1 no CPT inconclusive.
For COc1ccc(OCC(=O)NCCCN2CCOCC2)cc1 the results were IL-1B inflam inh 12.2, HT1080NT lethal 0.4%, DT40 TDP1 CPT 10.9%, HT1080 IDH1KD tx -0.6% and DT40 TDP1 no CPT -6.0%.
For Cc1noc(C)c1C(=O)N1CCc2ccccc21 the results were IL-1B inflam inh 23.5, HT1080NT lethal -12.6%, DT40 TDP1 CPT -18.8%, HT1080 IDH1KD tx -11.1% and DT40 TDP1 no CPT -3.7%.
Screening CC1(C)CC(=O)C(/C=N/n2c(C(F)(F)F)nc3ccccc3c2=O)=C(O)C1 returned IL-1B inflam inh 26.0, HT1080NT lethal 7.9%, DT40 TDP1 CPT 16.4µM*, HT1080 IDH1KD tx inconclusive and DT40 TDP1 no CPT inconclusive.
Screening O=C(Cc1c(F)cccc1Cl)Nc1cc(S(=O)(=O)N2CCOCC2)ccc1N1CCCC1 returned IL-1B inflam inh inconclusive, HT1080NT lethal 1.6%, DT40 TDP1 CPT -19.3%, HT1080 IDH1KD tx -2.6% and DT40 TDP1 no CPT -16.7%.
`Oc1ccc(C[C@H]2CNC(=S)N2CC2CCCN2C[C@H](Cc2ccc(O)cc2)N2C[C@H](Cc3ccc(O)cc3)N(CC3CCCCC3)C2=S)cc1` (some centres not stated) gave IL-1B inflam inh 0.0, HT1080NT lethal 16.4µM*, DT40 TDP1 CPT 7.31µM*, HT1080 IDH1KD tx inconclusive and DT40 TDP1 no CPT 5.8µM*.
O=[N+]([O-])c1ccc(Nc2nc(Cl)nc(NCCO)n2)cc1 was read as IL-1B inflam inh 36.4, HT1080NT lethal -4.1%, DT40 TDP1 CPT 7.4%, HT1080 IDH1KD tx -2.1% and DT40 TDP1 no CPT -13.8%.
`O=C1c2ccccc2C(c2nnnn2-c2ccc3c(c2)OCCO3)N1CCOc1ccccc1` (configuration not stated) gave IL-1B inflam inh -1.4, HT1080NT lethal -1.1%, DT40 TDP1 CPT -19.7%, HT1080 IDH1KD tx 0.3% and DT40 TDP1 no CPT inconclusive.
`O=C(C1=C[C@H](C2CC2)C[C@H](OCc2ccc(CO)cc2)O1)N1CCN(Cc2ccc3c(c2)OCO3)CC1` gave IL-1B inflam inh 0.0, HT1080NT lethal -3.2%, DT40 TDP1 CPT inconclusive, HT1080 IDH1KD tx -2.6% and DT40 TDP1 no CPT inconclusive.
NCc1csc(Nc2ccc(C(=O)c3ccccc3)cc2)n1 was read as IL-1B inflam inh -8.5, HT1080NT lethal inconclusive, DT40 TDP1 CPT 0.92µM*, HT1080 IDH1KD tx inconclusive and DT40 TDP1 no CPT 1.03µM*.
`CCN1CCN(c2ncc3c(n2)CCN(Cc2sccc2C)C3)CC1` gave DT40 TDP1 CPT inconclusive and DT40 TDP1 no CPT 23.1µM*.
For Cc1cc(C)c(O)c(CN(C)Cc2cc(Cl)cc(Cl)c2O)c1 the results were IL-1B inflam inh -90.3*, HT1080NT lethal inconclusive, DT40 TDP1 CPT inconclusive, HT1080 IDH1KD tx inconclusive and DT40 TDP1 no CPT 16.4µM*.
CSc1ccc(CN2CCC2(C)C(=O)NCc2cccs2)cc1 (configuration not stated) was read as IL-1B inflam inh 0.0, HT1080NT lethal 15.1%, DT40 TDP1 CPT inconclusive, HT1080 IDH1KD tx -15.4% and DT40 TDP1 no CPT inconclusive.
Screening CC(C)c1ccc2[nH]c(O)c(N=NC(=O)c3ccc(CSc4nncn4C)cc3)c2c1 returned IL-1B inflam inh inconclusive, HT1080NT lethal -6.9%, DT40 TDP1 CPT 23.1µM*, HT1080 IDH1KD tx -5.5% and DT40 TDP1 no CPT 16.4µM*.

Assay outcomes from PubChem BioAssay.
